Here are results for seven compounds from PubChem BioAssay (EPA / NIEHS).

Assay [1] can be described thus: ATG_XTT_Cytotoxicity: Cytotoxicity Assessment in the Attagene TRANS-FACTORIAL HepG2 Assay (AID 2283584).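 As to AC50: XTT signal for cell number as viability in transfected HepG2 cells; cells exposed to compound for 24 h before reading; active means loss of viability signal versus DMSO baseline.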 The procedure, abridged:
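HepG2 cells transiently transfected with GAL4-UAS multiple reporter units, dosed 24 h; cytotoxicity read by XTT as loss of signal versus DMSO baseline.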

Read-out in assay [2]: Cellular tumor antigen p53 (Homo sapiens) (UniProt P04637)
The assay is described as follows: LTEA_HepaRG_TP53: Life Technologies and Expression Analysis (LTEA) Assay for Tumor Protein P53 (TP53) using HepaRG (AID 2283537; active = hit-call score of the fitted dose curve at least 0.9, where 1 is the maximum; inactive = score below 0.9). The note with it: mRNA level, 48 h; actives raise or lower the signal. The procedure, abridged:
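Read-out is TP53 transcript level by microfluidic qRT-PCR, normalised to three housekeeping genes and fitted bidirectionally against DMSO. Human HepaRG cells received compounds for 48 h, highest concentration 100 uM.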

Read-out in assay [3]: UDP glucuronosyltransferase (UGT1A1), UGT1A1 (gene 54658)
The assay is described as follows: LTEA_HepaRG_UGT1A1: Life Technologies and Expression Analysis (LTEA) Assay for UDP glucuronosyltransferase (UGT1A1) using HepaRG (AID 2283538; active = hit-call score of the fitted dose curve at least 0.9, where 1 is the maximum; inactive = score below 0.9). The note with it: mRNA level, 48 h; actives raise or lower the signal. The gist of the method: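 HepaRG, 48 h chemical exposure (top 100 uM, half-log 8-pt, 0.5% DMSO vehicle), duplicate wells; qRT-PCR (TaqMan, Fluidigm array) for UGT1A1 mRNA, housekeeping-normalized; bidirectional curve fit vs DMSO baseline.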

Read-out in assay [4]: UDP glucuronosyltransferase (UGT1A6), UGT1A6 (gene 54578)
The assay is described as follows: LTEA_HepaRG_UGT1A6: Life Technologies and Expression Analysis (LTEA) Assay for UDP glucuronosyltransferase (UGT1A6) using HepaRG (AID 2283539; active = hit-call score of the fitted dose curve at least 0.9, where 1 is the maximum; inactive = score below 0.9). The note with it: mRNA level, 48 h; actives raise or lower the signal. The gist of the method: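 Differentiated HepaRG cells, ~100,000/well, were exposed for 48 h in serum-free induction medium with 0.5% DMSO to 8-point half-log series topping at 100 uM, in duplicate. mRNA measured by Fluidigm TaqMan qRT-PCR, normalized to ACTB, GAPDH and POLR2A.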

The nature of assay [5]: LTEA_HepaRG_LDH_cytotoxicity: Cytotoxicity Assessment in the Life Technologies and Expression Analysis (LTEA) Assay (AID 2283563).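 As to AC50: LDH activity released into spent culture medium as a marker of cell death.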 The procedure, abridged:
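Differentiated HepaRG cells in serum-free induction medium, exposed 48 h in duplicate to 8 half-log concentrations up to 100 uM in 0.5% DMSO. Cytotoxicity from LDH measured in spent medium, fit relative to DMSO.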

The target in assay [6] is Cellular tumor antigen p53 (Homo sapiens) (UniProt P04637). The assay is described as follows: TOX21_p53_BLA_p2_ratio: Tox21 HCT-116 p53 Agonism Beta-lactamase Assay, Ratio, Phase 2 (AID 2283592). The procedure, abridged:
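First, HCT116 reporter cells settle for 5 h at 37C. Next, DMSO compound solutions are pinned in (217-fold dilution) and left 16 h. Finally, CCF4-AM substrate is loaded 2 h at room temperature and the 460/530 nm ratio read.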

The nature of assay [7]: TOX21_p53_BLA_p3_viability: Viability Assessment in the Tox21 HCT-116 p53 Agonism Beta-lactamase Assay, Phase 3 (AID 2283593).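 Also: cells exposed to compound for 16 h before reading.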 The gist of the method:
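HCT-116 cells (4000/well) rested 5 h at 37C, then got DMSO compounds by pin tool (217-fold dilution) for 16 h at 37C, 5% CO2. After the bla read, CellTiter-Glo was added and luminescence read at 30 min, room temperature.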

Assay [8] can be described thus: TOX21_p53_BLA_p4_viability: Viability Assessment in the Tox21 HCT-116 p53 Agonism Beta-lactamase Assay, Phase 4 (AID 2283597).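 Also: hits lower the luminescence signal meaning cytotoxicity.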 The gist of the method: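 4000 HCT116 cells per well; 5 h attachment; compounds from DMSO, 217-fold dilution; 16 h at 37C. Then CCF4-AM, 2 h RT, followed by CellTiter-Glo, 30 min RT, luminescence. Decrease = cytotoxicity.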
The target of assay [9] is Cellular tumor antigen p53 (Homo sapiens) (UniProt P04637). The assay is described as follows: TOX21_p53_BLA_p3_ratio: Tox21 HCT-116 p53 Agonism Beta-lactamase Assay, Ratio, Phase 3 (AID 2283596). The procedure, abridged:
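Cells were seeded at 4000/well, rested 5 h at 37C, then dosed with DMSO compound solutions (217-fold dilution) for 16 h. CCF4-AM substrate was loaded for 2 h at room temperature, and the 460/530 nm emission ratio was fitted for gain of signal versus DMSO.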

A short description of assay [10]: TOX21_p53_BLA_p2_viability: Viability Assessment in the Tox21 HCT-116 p53 Agonism Beta-lactamase Assay, Phase 2 (AID 2283591).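 Also: compound exposure lasted 16 h at 37 °C; actives lower the ATP signal meaning cytotoxicity.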 The procedure, abridged:
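HCT-116 p53-bla cells (4000/well) rested 5 h at 37C, then received compounds in DMSO (217-fold dilution) for 16 h at 37C, 5% CO2. After the CCF4 read, CellTiter-Glo was added; ATP luminescence was read after 30 min at room temperature.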

Several values for one entry are separate records, joined by “and”; a condition that tells them apart may be missing. Equal entries are not always repeated. Results filed as inconclusive are left out. Some structures have more than one record in an assay (separate samples or runs), and their calls can disagree. Activity calls are given as the source filed them. The calls were made as follows, unless noted: active = hit-call score of the fitted dose curve at least 0.9, where 1 is the maximum; inconclusive = response in the unintended direction; inactive = score below 0.9.

Chain of Cellular tumor antigen p53 (Homo sapiens) (P04637 whole entry, looked up): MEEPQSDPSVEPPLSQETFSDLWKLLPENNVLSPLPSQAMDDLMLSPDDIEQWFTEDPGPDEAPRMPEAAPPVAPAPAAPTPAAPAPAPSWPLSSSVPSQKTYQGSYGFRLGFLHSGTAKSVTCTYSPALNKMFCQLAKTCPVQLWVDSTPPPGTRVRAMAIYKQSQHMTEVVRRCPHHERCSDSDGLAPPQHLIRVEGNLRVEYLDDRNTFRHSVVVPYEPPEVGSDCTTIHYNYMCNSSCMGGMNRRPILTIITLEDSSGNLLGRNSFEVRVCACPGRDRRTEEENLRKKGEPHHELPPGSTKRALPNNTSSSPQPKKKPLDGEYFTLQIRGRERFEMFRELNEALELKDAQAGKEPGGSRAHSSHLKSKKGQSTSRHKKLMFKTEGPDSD

Take `Fc1ccc(C2(Cn3cncn3)OC2c2ccccc2Cl)cc1` (stereo not given): the call in [1] was inactive.
In the case of `ClC1(Cl)C2(Cl)C3(Cl)C4(Cl)C(Cl)(Cl)C5(Cl)C3(Cl)C1(Cl)C5(Cl)C24Cl` (stereo not given), the call in [2], in assay [3], in assay [4], in [5], in [1] and in [6] was inactive. The compound was classed as inactive in assay [7] and in [8].
`CC(C)(C)c1cc(O)ccc1O`: the compound was classed as inactive in [2], in [3], in [4], in [5], in assay [1] and in assay [6]. Further, the outcome in assay [7], in assay [9] and in assay [8] was inactive.
As for `O=C(O)C(Cl)(Cl)Cl`, the compound was classed as inactive in assay [2], in assay [3], in assay [4], in assay [5], in assay [1] and in assay [6]. The outcome in assay [9] and in [8] was inactive. In [4], the AC50 is 9.92 µM (active).
`O=c1[nH]c(=O)[nH]c(=O)[nH]1`: the compound was classed as inactive in assay [2], in assay [3], in assay [4], in [5], in [1] and in [6]. Besides, the outcome in assay [7], in assay [9] and in [8] was inactive.
On to `CC(=O)[O][Hg][c]1ccccc1`, for which the AC50 in assay [2] was 0.193 µM (active); in assay [3] it was 32.5 µM (active); in [4], 18.4 µM (active); in assay [5], 0.688 µM (active); in assay [1] it was 8.24 µM (active); in [6] it was 4.84 µM (active) and 12.5 µM (active) and 8.1 µM (active). The AC50 in assay [7] was 254 nM (active) and 422 nM (active) and 682 nM (active); in assay [9], 1.46 µM (active) and 1.07 µM (active) and 1.23 µM (active); in [8] it was 3.63 µM (active) and 4.05 µM (active) and 3.54 µM (active).
For `CC12CC1(C)C(=O)N(c1cc(Cl)cc(Cl)c1)C2=O` (stereo not given), the result in assay [2], in assay [4], in assay [5], in [1], in [10] and in assay [6] was inactive. Moreover, the outcome in [7], in [9] and in assay [8] was inactive. In addition, the AC50 in assay [3] is 10.5 µM (active).
